# According to PubChem BioAssay AID743312 (Broad Institute, 2014):
# Potency and affinity values are given separately. Calls of active or inactive are those of the source. Where a call stands in place of a potency, no number is given. The rule behind the calls is not given here.
# Assay: A549 cell cytotoxicity, dose response, cytotoxicity control, plate reader, dry powder, set 6 (AID 743312)
# Conditions: series mostly up to 26 µM
row,SMILES,outcome
1,COc1cccc(OCCn2cnc3ccccc32)c1,inactive
2,CC(C)Oc1ccc(OCCn2cnc3ccccc32)cc1,inactive
3,c1ccc(COc2ccc(OCCn3cnc4ccccc43)cc2)cc1,inactive
4,Cc1ccc(C(C)C)c(OCCn2c(NC#N)nc3ccccc32)c1,inactive
5,COc1ccc(OCCn2cnc3ccccc32)cc1,inactive
6,CC(C)(C)c1ccc(OCCn2cnc3ccccc32)c(Cl)c1,inactive
7,COc1cc(C)ccc1OCCn1cnc2ccccc21,inactive
8,FC(F)(F)c1cccc(OCCn2cnc3ccccc32)c1,inactive
9,Cc1cccc(OCCn2c(=S)[nH]c3ccccc32)c1,inactive
10,S=c1[nH]c2cc(Cl)ccc2n1CCOc1ccccc1,inactive
11,CSc1nc2ccccc2n1CCOc1ccccc1,inactive
12,Fc1ccc(OCCn2c(=S)[nH]c3ccccc32)cc1,inactive
13,Cc1cccc(OCCn2cnc3ccccc32)c1,inactive
14,CCCc1nc2ccccc2n1CCOc1ccccc1,inactive
15,CCCCc1nc2ccccc2n1CCOc1ccccc1,inactive
16,Cc1cc2ncn(CCOc3ccccc3)c2cc1C,inactive
17,Cc1ccc2c(c1)[nH]c(=S)n2CCOc1ccccc1,inactive
18,Cc1ccccc1OCCn1cnc2ccccc21,inactive
19,CC(C)Oc1ccc(OCCn2c(=S)[nH]c3ccccc32)cc1,inactive
20,Cc1ccc(C(C)C)c(OCCn2c(N)nc3ccccc32)c1,inactive
